According to PubChem BioAssay (NCI):
About 79,000 compounds went through this panel and 15% of them were active in at least one assay; those are over-represented in the sample as a whole. A number with no mark means an inactive call. The source made the active and inactive calls. Cut-off read from the data, not from the text of the source: active = growth inhibition above about 70%; inactive = the rest. Where a SMILES comes first, the peptide text is derived from it.

Legend:
[1] = NCI Yeast Anticancer Drug Screen. Data for the rad50 strain (AID 155);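 note: 0% = growth of vehicle-only cultures of the same strain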; details: S. cerevisiae rad50 strain growth inhibition; at 50.0 µM; active compounds read high
In short: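 Relative growth inhibition (compound vs vehicle) was measured in yeast with a defined repair-gene alteration.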

[2] = NCI Yeast Anticancer Drug Screen. Data for the mec2-1 strain (AID 157); details: S. cerevisiae mec2-1 strain, at 50.0 µM, active compounds read high
In short: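 mec2-1 yeast strain, carrying an alteration in DNA damage repair or cell cycle control, was exposed to compounds; growth inhibition was measured relative to vehicle-treated controls.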

[3] = NCI Yeast Anticancer Drug Screen. Data for the sgs1 mgt1 strain (AID 161);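 note: 0% = growth of cultures given vehicle only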; details: S. cerevisiae sgs1 mgt1 strain, at 50.0 µM, active compounds read high
In short: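 Yeast cells carrying a defined DNA-repair defect were exposed to test compounds. Growth inhibition was measured relative to vehicle-treated controls.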

[4] = NCI Yeast Anticancer Drug Screen. Data for the cln2 rad14 strain (AID 165);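 note: 0% = growth equal to vehicle treated cultures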; details: S. cerevisiae cln2 rad14 strain, at 50.0 µM, active compounds read high
In short: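 Yeast carrying cln2 and rad14 alterations (cell cycle control and DNA damage repair) were exposed to compounds. Growth inhibition was measured against vehicle-treated controls.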

[5] = NCI Yeast Anticancer Drug Screen. Data for the bub3 strain (AID 167); details: S. cerevisiae bub3 mutant strain, at 50.0 µM, active compounds read high
In short: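 Screening used yeast with an engineered genetic alteration affecting cell cycle control. Compound-exposed cultures were compared with vehicle cultures, and reduced growth was taken as inhibition.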

[6] = NCI Yeast Anticancer Drug Screen. Data for the mlh1 rad18 strain (AID 175); details: S. cerevisiae mlh1 rad18 strain growth inhibition; at 50.0 µM; active compounds read high
In short: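 Growth inhibition of the yeast strain was measured after compound exposure and expressed relative to vehicle-treated controls. The strain carries defined defects in DNA damage repair.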

Compound | growth inhibition [1] | growth inhibition [2] [%] | growth inhibition [3] | growth inhibition [4] [%] | growth inhibition [5] [%] | growth inhibition [6]
Cc1cc(N2CCCCC2)nc(N2CCCCC2)c1C#N | -4.2% | -20.2 | 27.7% | 14.6 | 35.9 | 13.8%
NC(=O)c1ccc([N+](=O)[O-])cc1 | 6% | -5.15 | 27.1% | -24.8 | -1.4 | 15.3%
CC(=O)N1c2ccccc2C2=NN(C)C(=N)SC21 (stereo not given) | -27.6% | -5.7 | -27.3% | -7.65 | -5.2 | 1.65%
COc1cc(C2=N/C(=C\c3ccc(Cl)c(Cl)c3)C(=O)O2)cc(OC)c1OC | -26.2% | -14.8 | 24.6% | -28.7 | -4.4 | 3.95%
Cc1ccc(S(=O)(=O)NC(=O)C2(Br)S(=O)(=O)OCCOS2(=O)=O)cc1 | 1.25% | -28.4 | 6.1% | -54.9 | 24.6 | 12%
COC(=O)C1=CO[C@@H](O)[C@@H]2C(C)OC(=O)C[C@H]12 (stereo not given in full) | -8.5% | -28.3 | -6.9% | 3.2 | -10.8 | -15.2%
CC1(C)CCCC2(C)C(C(=O)O)C3CCC45OC3(CC12)OC(=O)C4C1(C)CCCC(C)(C)C1CC5=O (stereo not given) | 2.15% | 5.65 | -0.9% | 2.85 | -2.1 | 9.25%
Cc1nc2c(sc(=S)n2-c2ccccc2)c2nc3ccccc3n12 | -9.35% | -15.7 | 7.7% | -1.2 | -2.55 | -20.6%
O=C1C=C(N2CCCC2)c2ccccc21 | 15.4% | -9.25 | 3.85% | -18.9 | -27.6 | 12.8%
CCOC(=O)/C(C#N)=C/c1ccc(C)o1 | 19.1% | 3.1 | 27.4% | 33 | 31.1 | 35%
CCN(CC)CCOc1cccc(Oc2ccccc2)c1 | 74% (active) | 62.7 | 72.8% (active) | 68.2 | 53 | 84% (active)
COC1OCC(NC(C)=O)C(OC(C)=O)C1OC(C)=O (stereo not given) | 12.4% | -13.1 | -4.1% | 2.35 | -1.3 | -8%
CC1=C(C(=O)CC(=O)C(=O)Nc2ccc(C)cc2C)Sc2ccccc2N1 | -1.55% | -20.9 | -33% | -9.8 | 6.2 | 24.6%
COc1cc(C(=O)C/C(CCC(=O)Nc2ccccc2[N+](=O)[O-])=N\NC(=O)CC#N)ccc1O | -25.9% | -20.8 | -36.7% | -11.4 | -11.6 | -31.4%
N#Cc1cc2c(n(C3OC(CO)C(O)C(O)C3O)c1=S)CCCCC2 (stereo not given) | -3.95% | -16 | -3.75% | -0.75 | 5.65 | 24.1%
ClC(Cc1ccccc1)(c1ccccc1)c1ccccc1 | -26.6% | 13.5 | -0.8% | -26.9 | 13.8 | -3.6%
COc1ccc(C2(C=O)NC(=O)NC2=O)cc1 (stereo not given) | -2.25% | -22.9 | -13.5% | 36 | -2.6 | 9%
COc1ccc2nccc(C)c2c1 | -13% | 16.9 | -0.9% | -0.9 | 1.5 | -0.25%
CC1CCC2(CC1)NN=c1s/c(=C\c3ccc(O)cc3)c(=O)n1N2 (stereo not given) | -9.3% | -1.7 | -21.9% | 8.55 | -21.2 | -19.9%
Nc1nc(N)nc(CC(=O)O)n1 | -16.5% | -22.7 | -57% | -60.2 | -14.7 | -36.7%

Compound | growth inhibition [1] | growth inhibition [2] [%] | growth inhibition [3] | growth inhibition [4] [%] | growth inhibition [5] [%] | growth inhibition [6]
Nc1[nH]c(=O)nc2nc(I)[nH]c12 | 5.05% | 2.75 | 22.7% | -17.2 | 22.9 | 3.35%
NC(=O)c1ccccc1NC(=O)Nc1ccc(Cl)cc1 | -3.6% | 20.8 | 13.8% | -15.3 | 21.5 | 27%
CC(=O)NC(C(=O)N1CCCC1C(=O)O)C(C)C (stereo not drawn) (Ac-Val-Pro-OH; configuration not given here) | 7.9% | -3.15 | -6.65% | 1.7 | -19.1 | 0.6%
CCOC(=O)C1=NNCC1c1cccc(Cl)c1 (stereo not given) | 12.5% | -7.5 | -3.7% | -37.9 | -13.2 | -6.5%
Cc1ccc(SS(=O)(=O)c2ccc([N+](=O)[O-])cc2)cc1 | 13.9% | 12.4 | 9.3% | -29.4 | -5.45 | 16.6%
CN=C(NC)c1ccc(Cl)c(Cl)c1 | 8.1% | -5.4 | -0.9% | -31.2 | 10.9 | 11.8%
C[C@]12CC[C@@H]3c4ccc(OCCCO)c([N+](=O)[O-])c4CC[C@H]3[C@@H]1CCC2=O | 16.3% | 6.8 | 17.7% | 12.4 | -0.5 | 16%
Cc1cccc2c3c(ccc12)C(=O)OC3=O | -0.3% | -2.85 | 4.1% | -22.3 | -6.5 | 4.25%
ClC/C(=N\N1CCCCCC1)c1ccccc1 | -7.8% | -4.05 | -4.75% | -10.2 | -1.6 | 2.2%
COC(=O)/C=C1\C(=O)c2ccccc2-c2ccccc21 | 35.8% | 35.4 | 13.9% | 20.3 | 25.4 | 51.6%
Cc1c(CN2CCOCC2)c(CN2CCOCC2)c(C)n1-c1ccc(Cl)cn1 | -31.1% | 7.9 | -23.1% | -6.85 | -15.7 | 7.55%
C=C1CCCCCCCCCCC1S(=O)c1ccccc1 (stereo not given) | 14.5% | 14.3 | 4.15% | -6.6 | -5.4 | 31.5%
O=C(O)C1Cc2nc[nH]c2CN1CO (stereo not given) | 6.1% | -8.8 | -19.8% | 3.95 | 23.7 | 8%
Nc1nc(Cl)cc(Oc2ccc(Cl)cc2)n1 | 9.65% | -17.6 | 22.6% | 2.5 | 17 | -30.6%
Cc1cccc(N=Nc2ccc(N=Nc3c(O)ccc4ccccc34)cc2C)c1 | -3.5% | 2.85 | 16.4% | 0.65 | 17.3 | 11.2%
CCOC(=O)C(NC(=O)CC(C)C)(NC(C)C)C(F)(F)F (stereo not given) | -8.45% | -2.25 | -9.4% | -8.1 | -3.45 | -12.9%
Cc1ccc(N(C)S(=O)(=O)c2ccc([N+](=O)[O-])cc2)cc1 | 8.4% | -2.65 | 29.1% | 21.1 | 42.1 | 26.2%
O=[N+]([O-])c1ccccc1Oc1ccccc1 | 33.6% | -8.65 | 5.65% | 14.2 | -14.7 | 8%
CCO/C(Cc1ccc(Cl)cc1)=N/NC(N)=S | 39.6% | 2 | 24.9% | 24.1 | 21.2 | -15.5%
COc1nc(NC2OCC(O)C(O)C2O)c(C(C)=O)c(=O)n1C (stereo not given) | 3.5% | -2.65 | 7.05% | -0.25 | -19.4 | -0.7%
